The values that follow come from ChEMBL document CHEMBL1961873, “Compounds: GSK PKIS; Assays: Nanosyn kinase panel” (2012).

Assay [1] deals with T1, Mitogen-activated protein kinase 12 (Homo sapiens) (UniProt P53778).
T1 sequence (whole entry): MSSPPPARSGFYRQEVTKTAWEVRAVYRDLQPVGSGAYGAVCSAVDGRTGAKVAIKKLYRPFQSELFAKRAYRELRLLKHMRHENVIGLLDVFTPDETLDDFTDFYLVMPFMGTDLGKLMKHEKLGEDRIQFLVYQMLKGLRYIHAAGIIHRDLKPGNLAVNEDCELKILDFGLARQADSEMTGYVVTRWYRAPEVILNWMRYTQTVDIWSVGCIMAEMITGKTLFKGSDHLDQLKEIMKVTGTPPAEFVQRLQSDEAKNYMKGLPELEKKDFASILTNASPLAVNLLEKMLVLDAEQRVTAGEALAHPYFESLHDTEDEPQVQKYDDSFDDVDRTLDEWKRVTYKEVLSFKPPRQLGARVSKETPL
The settings on record: at 1 µM.

For assay [2], the target named is SRSF protein kinase 1 (Homo sapiens) (UniProt Q96SB4). To be noted: at 0.1 µM.
The target is the same in assay [3]. To be noted: at 1 µM.
Assay [4] concerns the target Phosphatidylinositol 4,5-bisphosphate 3-kinase catalytic subunit alpha isoform (Homo sapiens) (UniProt P42336). The settings on record: at 0.1 µM.
For assay [5] the target is unchanged. The settings on record: at 1 µM.
Assay [6] addresses T2, Phosphatidylinositol 4,5-bisphosphate 3-kinase catalytic subunit delta isoform (Homo sapiens) (UniProt O00329).
T2 sequence (whole entry): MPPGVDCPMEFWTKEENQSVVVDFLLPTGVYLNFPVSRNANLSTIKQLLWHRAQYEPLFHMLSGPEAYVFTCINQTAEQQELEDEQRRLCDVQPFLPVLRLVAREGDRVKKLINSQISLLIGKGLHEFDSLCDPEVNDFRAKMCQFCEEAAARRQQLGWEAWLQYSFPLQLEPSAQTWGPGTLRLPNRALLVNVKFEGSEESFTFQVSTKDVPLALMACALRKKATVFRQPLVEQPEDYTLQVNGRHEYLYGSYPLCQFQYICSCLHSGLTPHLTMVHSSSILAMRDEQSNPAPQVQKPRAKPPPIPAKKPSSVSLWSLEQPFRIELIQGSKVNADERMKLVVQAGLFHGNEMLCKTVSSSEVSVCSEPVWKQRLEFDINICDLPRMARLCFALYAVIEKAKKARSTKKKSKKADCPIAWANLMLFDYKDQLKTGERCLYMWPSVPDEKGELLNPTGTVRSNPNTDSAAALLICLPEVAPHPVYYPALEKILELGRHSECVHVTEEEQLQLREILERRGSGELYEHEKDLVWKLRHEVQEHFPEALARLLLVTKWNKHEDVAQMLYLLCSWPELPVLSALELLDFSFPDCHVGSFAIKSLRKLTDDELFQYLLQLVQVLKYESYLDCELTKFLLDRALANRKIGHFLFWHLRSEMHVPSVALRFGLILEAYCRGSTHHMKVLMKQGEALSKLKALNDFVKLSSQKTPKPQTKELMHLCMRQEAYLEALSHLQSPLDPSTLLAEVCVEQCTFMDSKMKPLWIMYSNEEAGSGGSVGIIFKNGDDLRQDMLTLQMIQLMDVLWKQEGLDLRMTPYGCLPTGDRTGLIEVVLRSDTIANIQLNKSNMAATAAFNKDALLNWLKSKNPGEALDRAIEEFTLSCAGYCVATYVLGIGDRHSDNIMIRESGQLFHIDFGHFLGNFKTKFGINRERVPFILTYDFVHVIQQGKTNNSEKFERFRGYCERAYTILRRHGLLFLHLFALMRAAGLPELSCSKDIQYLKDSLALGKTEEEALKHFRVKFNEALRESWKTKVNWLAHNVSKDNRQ
To be noted: at 0.1 µM.

In assay [7] the target is T2, Phosphatidylinositol 4,5-bisphosphate 3-kinase catalytic subunit delta isoform (Homo sapiens). The settings on record: at 1 µM.
Assay [8] addresses Phosphatidylinositol 4-kinase beta (Homo sapiens) (UniProt Q9UBF8). The settings on record: at 0.1 µM.
For assay [9] the target is unchanged. To be noted: at 1 µM.
In assay [10] the target is Sphingosine kinase 1 (Homo sapiens) (UniProt Q9NYA1). To be noted: at 0.1 µM.
The target is the same in assay [11]. The settings on record: at 1 µM.
The target of assay [12] is T3, Sphingosine kinase 2 (Homo sapiens) (UniProt Q9NRA0).
T3 sequence (whole entry): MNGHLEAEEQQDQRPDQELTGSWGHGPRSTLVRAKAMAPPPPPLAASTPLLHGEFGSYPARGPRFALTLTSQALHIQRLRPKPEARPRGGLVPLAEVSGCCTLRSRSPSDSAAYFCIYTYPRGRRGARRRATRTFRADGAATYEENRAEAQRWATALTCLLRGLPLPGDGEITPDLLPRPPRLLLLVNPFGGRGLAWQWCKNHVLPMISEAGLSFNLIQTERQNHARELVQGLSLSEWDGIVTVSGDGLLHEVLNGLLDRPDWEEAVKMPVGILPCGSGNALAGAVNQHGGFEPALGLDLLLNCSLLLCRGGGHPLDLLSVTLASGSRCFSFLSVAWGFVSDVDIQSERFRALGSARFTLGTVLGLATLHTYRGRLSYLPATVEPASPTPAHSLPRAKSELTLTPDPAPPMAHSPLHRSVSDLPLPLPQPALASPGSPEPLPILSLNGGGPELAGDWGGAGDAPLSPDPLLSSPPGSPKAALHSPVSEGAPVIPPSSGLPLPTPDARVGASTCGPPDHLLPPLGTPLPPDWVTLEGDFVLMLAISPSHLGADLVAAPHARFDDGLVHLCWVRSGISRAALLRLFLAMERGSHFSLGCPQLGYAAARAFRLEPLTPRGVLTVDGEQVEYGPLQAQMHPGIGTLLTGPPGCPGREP
The settings on record: at 0.1 µM.

Assay [13] concerns the target T3, Sphingosine kinase 2 (Homo sapiens). To be noted: at 1 µM.
Assay [14] deals with Casein kinase II subunit alpha (Homo sapiens) (UniProt P68400). The settings on record: at 0.1 µM.
Assay [15] shares this target. To be noted: at 1 µM.
In assay [16] the target is T4, Inhibitor of nuclear factor kappa-B kinase subunit alpha (Homo sapiens) (UniProt O15111).
T4 sequence (whole entry): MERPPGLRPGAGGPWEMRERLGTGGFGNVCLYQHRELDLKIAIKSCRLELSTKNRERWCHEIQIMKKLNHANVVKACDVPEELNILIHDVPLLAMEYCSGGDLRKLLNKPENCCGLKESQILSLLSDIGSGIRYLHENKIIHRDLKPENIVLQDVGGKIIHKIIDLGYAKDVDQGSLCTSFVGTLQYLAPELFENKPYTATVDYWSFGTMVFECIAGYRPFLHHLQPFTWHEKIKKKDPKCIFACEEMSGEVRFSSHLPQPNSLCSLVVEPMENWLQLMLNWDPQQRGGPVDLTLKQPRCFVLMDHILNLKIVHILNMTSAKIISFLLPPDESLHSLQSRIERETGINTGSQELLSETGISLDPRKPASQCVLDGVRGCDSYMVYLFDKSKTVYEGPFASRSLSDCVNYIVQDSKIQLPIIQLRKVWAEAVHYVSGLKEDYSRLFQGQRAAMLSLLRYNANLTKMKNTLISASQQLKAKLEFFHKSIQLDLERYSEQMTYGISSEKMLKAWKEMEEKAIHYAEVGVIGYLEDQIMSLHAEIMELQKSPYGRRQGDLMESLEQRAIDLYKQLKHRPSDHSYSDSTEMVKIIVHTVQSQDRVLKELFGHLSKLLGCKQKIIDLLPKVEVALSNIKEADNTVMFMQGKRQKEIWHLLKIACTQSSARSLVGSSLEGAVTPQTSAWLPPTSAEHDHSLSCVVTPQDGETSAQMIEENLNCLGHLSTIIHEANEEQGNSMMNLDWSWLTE
The settings on record: at 0.1 µM.

Assay [17] concerns the target T4, Inhibitor of nuclear factor kappa-B kinase subunit alpha (Homo sapiens). The settings on record: at 1 µM.
Assay [18] has as its target T5, Inhibitor of nuclear factor kappa-B kinase subunit beta (Homo sapiens) (UniProt O14920).
T5 sequence (whole entry): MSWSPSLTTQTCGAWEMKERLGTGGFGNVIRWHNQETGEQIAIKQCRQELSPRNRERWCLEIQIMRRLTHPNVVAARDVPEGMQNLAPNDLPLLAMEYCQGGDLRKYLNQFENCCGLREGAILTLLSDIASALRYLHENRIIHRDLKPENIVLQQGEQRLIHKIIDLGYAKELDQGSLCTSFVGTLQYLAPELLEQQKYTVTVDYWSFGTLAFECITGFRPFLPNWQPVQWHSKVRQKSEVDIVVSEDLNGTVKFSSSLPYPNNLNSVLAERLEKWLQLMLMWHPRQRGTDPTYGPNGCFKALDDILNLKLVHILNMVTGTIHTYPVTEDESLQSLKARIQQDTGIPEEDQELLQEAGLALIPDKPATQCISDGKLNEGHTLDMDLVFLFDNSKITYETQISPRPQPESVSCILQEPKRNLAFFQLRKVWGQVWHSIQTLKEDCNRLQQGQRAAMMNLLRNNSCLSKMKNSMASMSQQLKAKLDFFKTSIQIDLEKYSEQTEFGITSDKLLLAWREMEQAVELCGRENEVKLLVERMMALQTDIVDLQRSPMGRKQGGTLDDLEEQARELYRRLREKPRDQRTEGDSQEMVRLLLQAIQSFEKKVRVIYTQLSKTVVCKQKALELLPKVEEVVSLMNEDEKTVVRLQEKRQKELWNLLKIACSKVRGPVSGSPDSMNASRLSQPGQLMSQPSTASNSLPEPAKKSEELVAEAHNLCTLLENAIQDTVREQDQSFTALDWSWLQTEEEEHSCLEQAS
The settings on record: at 0.1 µM.

For assay [19], the target named is T5, Inhibitor of nuclear factor kappa-B kinase subunit beta (Homo sapiens). The settings on record: at 1 µM.
Assay [20] deals with T6, Inhibitor of nuclear factor kappa-B kinase subunit epsilon (Homo sapiens) (UniProt Q14164).
T6 sequence (whole entry): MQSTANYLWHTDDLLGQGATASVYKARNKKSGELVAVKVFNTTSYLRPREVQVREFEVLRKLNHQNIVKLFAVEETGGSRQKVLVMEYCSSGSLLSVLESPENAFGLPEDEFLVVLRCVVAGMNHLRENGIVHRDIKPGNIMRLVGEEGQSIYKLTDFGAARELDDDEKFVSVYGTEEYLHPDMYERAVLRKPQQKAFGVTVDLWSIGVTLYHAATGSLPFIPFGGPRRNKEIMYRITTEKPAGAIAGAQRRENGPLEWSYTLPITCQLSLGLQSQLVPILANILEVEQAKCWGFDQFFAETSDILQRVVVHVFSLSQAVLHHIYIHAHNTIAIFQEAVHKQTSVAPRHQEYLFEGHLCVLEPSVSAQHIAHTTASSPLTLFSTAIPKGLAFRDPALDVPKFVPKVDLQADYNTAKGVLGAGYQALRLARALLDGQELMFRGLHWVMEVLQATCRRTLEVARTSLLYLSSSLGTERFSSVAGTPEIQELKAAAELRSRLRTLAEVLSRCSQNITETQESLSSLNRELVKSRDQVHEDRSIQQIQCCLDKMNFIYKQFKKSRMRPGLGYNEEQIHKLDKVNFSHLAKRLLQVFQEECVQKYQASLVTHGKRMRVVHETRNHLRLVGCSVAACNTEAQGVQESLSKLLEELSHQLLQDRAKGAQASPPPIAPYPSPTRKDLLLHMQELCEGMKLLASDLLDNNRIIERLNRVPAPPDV
To be noted: at 0.1 µM.

Chain of SRSF protein kinase 1 (Homo sapiens) (Q96SB4 whole entry): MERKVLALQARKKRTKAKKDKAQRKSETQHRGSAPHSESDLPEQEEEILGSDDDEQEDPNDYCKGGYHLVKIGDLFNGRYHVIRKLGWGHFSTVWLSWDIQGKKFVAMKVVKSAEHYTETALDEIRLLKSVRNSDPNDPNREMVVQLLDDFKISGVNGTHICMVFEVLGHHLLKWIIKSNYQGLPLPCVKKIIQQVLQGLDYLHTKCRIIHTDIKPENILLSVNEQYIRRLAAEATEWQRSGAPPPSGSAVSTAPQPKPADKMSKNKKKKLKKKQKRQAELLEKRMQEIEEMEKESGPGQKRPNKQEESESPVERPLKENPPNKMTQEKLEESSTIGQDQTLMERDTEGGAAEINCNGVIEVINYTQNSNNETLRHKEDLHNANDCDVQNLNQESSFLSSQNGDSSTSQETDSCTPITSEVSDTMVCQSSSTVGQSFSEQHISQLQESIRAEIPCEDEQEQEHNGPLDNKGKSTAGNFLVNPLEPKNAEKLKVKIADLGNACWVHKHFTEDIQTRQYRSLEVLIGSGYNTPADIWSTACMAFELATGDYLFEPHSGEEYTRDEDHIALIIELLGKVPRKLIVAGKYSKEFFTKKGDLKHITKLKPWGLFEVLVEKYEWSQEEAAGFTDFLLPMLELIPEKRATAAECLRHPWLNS
Chain of Phosphatidylinositol 4,5-bisphosphate 3-kinase catalytic subunit alpha isoform (Homo sapiens) (P42336 whole entry, canonical isoform): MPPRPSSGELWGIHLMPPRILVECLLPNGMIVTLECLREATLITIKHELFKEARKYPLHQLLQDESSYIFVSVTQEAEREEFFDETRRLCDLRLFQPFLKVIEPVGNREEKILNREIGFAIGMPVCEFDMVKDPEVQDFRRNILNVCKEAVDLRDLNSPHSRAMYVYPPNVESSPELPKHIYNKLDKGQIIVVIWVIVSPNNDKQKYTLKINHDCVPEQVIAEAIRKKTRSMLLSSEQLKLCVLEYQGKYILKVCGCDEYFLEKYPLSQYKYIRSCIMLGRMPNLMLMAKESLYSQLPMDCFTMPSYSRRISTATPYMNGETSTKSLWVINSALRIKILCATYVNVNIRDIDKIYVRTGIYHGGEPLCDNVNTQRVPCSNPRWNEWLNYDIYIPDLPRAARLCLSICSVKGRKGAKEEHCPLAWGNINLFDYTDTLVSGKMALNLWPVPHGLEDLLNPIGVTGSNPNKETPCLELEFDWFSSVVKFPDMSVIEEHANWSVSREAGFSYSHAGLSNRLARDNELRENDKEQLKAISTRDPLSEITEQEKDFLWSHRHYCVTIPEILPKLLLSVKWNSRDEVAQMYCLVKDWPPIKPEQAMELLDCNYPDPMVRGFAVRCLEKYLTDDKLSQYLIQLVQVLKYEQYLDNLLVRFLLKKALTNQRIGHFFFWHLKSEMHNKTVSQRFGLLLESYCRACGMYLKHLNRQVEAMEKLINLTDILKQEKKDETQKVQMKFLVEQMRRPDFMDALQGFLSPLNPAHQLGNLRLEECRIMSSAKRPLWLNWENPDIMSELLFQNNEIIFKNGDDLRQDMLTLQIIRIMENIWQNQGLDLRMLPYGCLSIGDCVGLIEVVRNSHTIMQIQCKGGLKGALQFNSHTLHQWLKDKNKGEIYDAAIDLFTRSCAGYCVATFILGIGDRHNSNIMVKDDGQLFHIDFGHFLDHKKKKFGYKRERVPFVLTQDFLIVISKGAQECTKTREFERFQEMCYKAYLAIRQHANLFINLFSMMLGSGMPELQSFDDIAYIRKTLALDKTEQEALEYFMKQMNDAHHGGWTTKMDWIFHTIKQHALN
Chain of Sphingosine kinase 1 (Homo sapiens) (Q9NYA1 whole entry): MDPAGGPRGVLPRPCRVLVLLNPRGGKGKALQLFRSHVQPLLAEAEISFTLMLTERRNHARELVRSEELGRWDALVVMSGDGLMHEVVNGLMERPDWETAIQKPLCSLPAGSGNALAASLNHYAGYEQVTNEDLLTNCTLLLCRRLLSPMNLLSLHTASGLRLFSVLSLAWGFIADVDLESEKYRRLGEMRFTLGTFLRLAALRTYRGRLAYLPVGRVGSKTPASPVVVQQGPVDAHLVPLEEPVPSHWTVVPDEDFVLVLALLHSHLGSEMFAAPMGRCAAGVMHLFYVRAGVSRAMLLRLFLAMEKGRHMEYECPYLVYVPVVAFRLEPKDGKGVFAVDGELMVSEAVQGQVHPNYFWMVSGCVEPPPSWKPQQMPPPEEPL
Chain of Casein kinase II subunit alpha (Homo sapiens) (P68400 whole entry, looked up): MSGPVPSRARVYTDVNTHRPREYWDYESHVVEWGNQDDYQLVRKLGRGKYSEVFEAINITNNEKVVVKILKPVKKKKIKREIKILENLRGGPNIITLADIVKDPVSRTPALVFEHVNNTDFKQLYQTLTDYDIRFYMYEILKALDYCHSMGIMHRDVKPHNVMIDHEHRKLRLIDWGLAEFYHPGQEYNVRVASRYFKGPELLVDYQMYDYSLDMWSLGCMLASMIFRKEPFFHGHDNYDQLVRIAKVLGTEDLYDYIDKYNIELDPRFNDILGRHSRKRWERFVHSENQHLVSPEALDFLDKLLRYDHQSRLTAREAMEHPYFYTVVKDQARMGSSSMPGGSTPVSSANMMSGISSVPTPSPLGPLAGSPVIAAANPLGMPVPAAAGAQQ
Chain of Phosphatidylinositol 4-kinase beta (Homo sapiens) (Q9UBF8 2-816 limits assumed): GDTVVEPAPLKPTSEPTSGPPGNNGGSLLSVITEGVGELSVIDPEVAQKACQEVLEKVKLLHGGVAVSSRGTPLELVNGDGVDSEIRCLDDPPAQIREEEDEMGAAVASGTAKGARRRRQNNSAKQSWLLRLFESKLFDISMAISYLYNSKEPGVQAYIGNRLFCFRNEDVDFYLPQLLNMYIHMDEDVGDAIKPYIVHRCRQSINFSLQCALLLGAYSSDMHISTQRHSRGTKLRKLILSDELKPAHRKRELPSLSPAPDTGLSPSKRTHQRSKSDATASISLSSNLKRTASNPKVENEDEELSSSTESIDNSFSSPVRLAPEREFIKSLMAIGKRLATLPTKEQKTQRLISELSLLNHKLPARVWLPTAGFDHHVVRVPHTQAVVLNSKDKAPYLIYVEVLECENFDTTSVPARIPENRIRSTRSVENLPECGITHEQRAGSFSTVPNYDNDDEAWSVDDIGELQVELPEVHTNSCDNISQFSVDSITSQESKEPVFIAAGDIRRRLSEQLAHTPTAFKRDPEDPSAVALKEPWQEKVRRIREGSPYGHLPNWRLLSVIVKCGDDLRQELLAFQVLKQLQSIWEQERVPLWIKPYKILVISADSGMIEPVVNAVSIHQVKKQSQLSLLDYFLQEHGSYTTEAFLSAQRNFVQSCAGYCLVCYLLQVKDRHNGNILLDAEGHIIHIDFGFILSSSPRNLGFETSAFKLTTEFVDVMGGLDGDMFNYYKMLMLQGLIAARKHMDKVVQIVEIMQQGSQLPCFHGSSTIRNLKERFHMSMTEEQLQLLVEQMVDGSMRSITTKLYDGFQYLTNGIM

One may read the inhibition as the drop in the measured response relative to a control, in per cent. In the case of `N#Cc1c(NC(=O)c2ccccc2F)sc2c1CCCC2`, the inhibition is -0.74% in [1]; -1.54% in assay [2]; -0.64% in assay [3]; -2.15% in [4]; -1.29% in assay [5]; 1.85% in assay [6]. Moreover, the inhibition in [7] was determined as 2.06%; in [8] it was 0.79%; in [9] it was 2.03%; in assay [10], 0.86%; in assay [11], 1.37%; in [12], 0.4%. Also, the inhibition in assay [13] is -1.81%; in assay [14], 2.62%; in [15], 1.09%; in assay [16], 2.43%; in assay [17] it was 5.52%; in [18], -1.19%. In addition, the inhibition in [19] is -1.36%; in [20] it was -2.08%.
Take `NS(=O)(=O)c1cccc(Nc2cc(-c3ccc(F)cc3)n[nH]2)c1`: the inhibition in assay [1] is 1.49%; in assay [2] it was -1.05%; in assay [3], 3.13%; in [4], 1.31%; in assay [5] it was 3.66%; in assay [6] it was -0.13%. Moreover, the inhibition in assay [7] was 0.5%; in assay [8], 2.18%; in assay [9], 0.88%; in [10] it was 0.58%; in assay [11], -0.2%; in assay [12] it was 0.87%. Also, the inhibition was -0.06% in assay [13]; 5.22% in assay [14]; 13.6% in [15]; 4.35% in assay [16]; 11.3% in [17]; 5.51% in assay [18]. In addition, the inhibition in assay [19] was found to be 4.5%; in assay [20], 8.55%.
For the compound `COc1cc2ncnc(Nc3ccc4c(cnn4Cc4ccccc4)c3)c2cc1OC`, the inhibition is 3.71% in assay [1]; -4.03% in assay [2]; -2.33% in assay [3]; 1.81% in assay [4]; 2.38% in assay [5]; 0.53% in assay [6]. Also, the inhibition in assay [7] amounted to 1.87%; in assay [8], 1.81%; in [9], 4.03%; in assay [10], 0.61%; in [11], 2.19%; in assay [12] it was 0.07%. Also, the inhibition in assay [13] is 0.14%; in assay [14], -5.08%; in assay [15], 4.31%; in [16] it was 2.23%; in assay [17], 8.23%; in assay [18] it was 3.63%. Moreover, the inhibition in assay [19] was determined as 3.81%; in assay [20] it was 2.69%.
